About 83,000 compounds went through this panel and 20% of them were active in at least one assay; those are over-represented in the sample as a whole.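 Single-concentration screen, 48 h exposure, 96-well plates. Endpoint: percent growth. Below 10 = active.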 Activity calls are given as the source filed them.
What was measured:
Assay in all cases: NCI-60 one-dose screen, 48 h (100 = growth as untreated, 0 = no growth, -100 = all killed)
Conditions in all cases: 10 µM unless noted
NCI-H23 lung = test system: NCI-H23 lung
NCI-H226 lung = test system: NCI-H226 lung
NCI-H322M lung = test system: NCI-H322M lung
HOP-62 NSCLC = test system: HOP-62 NSCLC
NCI-H460 lung = test system: NCI-H460 lung
HOP-92 NSCLC = test system: HOP-92 NSCLC
NCI-H522 lung = test system: NCI-H522 lung
A549/ATCC NSCLC = test system: A549/ATCC NSCLC
786-0 renal = test system: 786-0 renal
COLO 205 colon = test system: COLO 205 colon
DU-145 prostate = test system: DU-145 prostate
K-562 leukemia = test system: K-562 leukemia
MALME-3M melanoma = test system: MALME-3M melanoma
MDA-MB-231 breast = test system: MDA-MB-231 breast
RXF 393 renal = test system: RXF 393 renal
SF-268 CNS = test system: SF-268 CNS
SF-295 CNS = test system: SF-295 CNS
SF-539 CNS = test system: SF-539 CNS
UACC-257 melanoma = test system: UACC-257 melanoma
M14 melanoma = test system: M14 melanoma

Measured: growth

Cn1c(O)c(N=NC(=O)c2cc(-c3ccccc3)on2)c2ccccc21
inactive: NCI-H23 lung 88.5% | NCI-H226 lung 88.4% | NCI-H322M lung 108% | HOP-62 NSCLC 102% | NCI-H460 lung 100% | HOP-92 NSCLC 105% | NCI-H522 lung 89.9% | A549/ATCC NSCLC 108% | 786-0 renal 100% | COLO 205 colon 130% | DU-145 prostate 107% | K-562 leukemia 116% | MALME-3M melanoma 88.7% | MDA-MB-231 breast 95.6% | RXF 393 renal 104% | SF-268 CNS 100% | SF-295 CNS 99.8% | SF-539 CNS 99.9% | UACC-257 melanoma 119% | M14 melanoma 101%

FC(F)(F)c1ccc(-c2cn3nc(-c4c[nH]c5ccc(Br)cc45)sc3n2)cc1
inactive: NCI-H23 lung 85.8% | NCI-H226 lung 79.1% | NCI-H322M lung 85.5% | HOP-62 NSCLC 99.4% | NCI-H460 lung 100% | HOP-92 NSCLC 88% | NCI-H522 lung 91.6% | A549/ATCC NSCLC 99% | 786-0 renal 106% | COLO 205 colon 91.8% | DU-145 prostate 107% | K-562 leukemia 97.9% | MALME-3M melanoma 90.4% | MDA-MB-231 breast 88% | RXF 393 renal 118% | SF-268 CNS 113% | SF-295 CNS 95.2% | SF-539 CNS 101% | UACC-257 melanoma 107% | M14 melanoma 101%

COc1ccc(/C=C/C(=O)c2ccc(O)c(CN3CCN(c4cc5c(cc4F)c(=O)c(C(=O)O)cn5C4CC4)CC3)c2)cc1
inactive: NCI-H23 lung 37.7% | NCI-H226 lung 52.2% | NCI-H322M lung 22.6% | HOP-62 NSCLC 19.5% | NCI-H460 lung 51.4% | HOP-92 NSCLC 10.1% | NCI-H522 lung 16.9% | A549/ATCC NSCLC 22.3% | 786-0 renal 27.8% | COLO 205 colon 102% | DU-145 prostate 27.8% | K-562 leukemia 20.3% | MALME-3M melanoma 30.4% | MDA-MB-231 breast 50.6% | RXF 393 renal 28.3% | SF-268 CNS 30.3% | SF-295 CNS 13.1% | SF-539 CNS 18.8% | UACC-257 melanoma 42% | M14 melanoma 30.9%

COc1cc(-c2nc3cc(Cl)c(Cl)cc3[nH]2)ccc1OCC(=O)N=Nc1c(O)[nH]c2ccccc12
active: NCI-H23 lung -81.1% | NCI-H226 lung -27.2% | NCI-H322M lung -40.7% | HOP-62 NSCLC -60.2% | NCI-H460 lung -68% | HOP-92 NSCLC -67.2% | NCI-H522 lung -64.3% | A549/ATCC NSCLC 4.16% | 786-0 renal -82.6% | COLO 205 colon -78% | DU-145 prostate -69.9% | K-562 leukemia -32.4% | MALME-3M melanoma -94% | MDA-MB-231 breast -82.2% | RXF 393 renal -75.9% | SF-268 CNS -34.9% | SF-295 CNS -87.5% | SF-539 CNS -87.3% | UACC-257 melanoma -60.2% | M14 melanoma -76.1%

Cc1nn(-c2cc(=O)[nH]c3ccc(Cl)cc23)c(N)c1C#N
inactive: NCI-H23 lung 93.8% | NCI-H226 lung 81.3% | NCI-H322M lung 98.2% | HOP-62 NSCLC 94.9% | NCI-H460 lung 101% | HOP-92 NSCLC 104% | NCI-H522 lung 93.3% | A549/ATCC NSCLC 108% | 786-0 renal 106% | COLO 205 colon 119% | DU-145 prostate 114% | K-562 leukemia 113% | MALME-3M melanoma 105% | MDA-MB-231 breast 96.9% | RXF 393 renal 113% | SF-268 CNS 102% | SF-295 CNS 100% | SF-539 CNS 99.9% | UACC-257 melanoma 107% | M14 melanoma 110%

COc1ccc(CCNc2nc(SC)nc(-c3cccc([N+](=O)[O-])c3)c2C#N)cc1OC
inactive: NCI-H23 lung 92.7% | NCI-H226 lung 49.2% | NCI-H322M lung 88.2% | HOP-62 NSCLC 67.6% | NCI-H460 lung 88.5% | HOP-92 NSCLC 75.8% | NCI-H522 lung 66.7% | A549/ATCC NSCLC 82.2% | 786-0 renal 93.2% | COLO 205 colon 113% | DU-145 prostate 91.7% | K-562 leukemia 92.1% | MALME-3M melanoma 77.8% | MDA-MB-231 breast 83.1% | RXF 393 renal 90.1% | SF-268 CNS 63.6% | SF-295 CNS 88.5% | SF-539 CNS 74.6% | UACC-257 melanoma 89.7% | M14 melanoma 93.1%

O=Nc1c(O)c(Cl)cc2ccccc12
inactive: NCI-H23 lung 92.3% | NCI-H226 lung 78.9% | NCI-H322M lung 102% | HOP-62 NSCLC 75.1% | NCI-H460 lung 90.3% | HOP-92 NSCLC 112% | NCI-H522 lung 50.1% | A549/ATCC NSCLC 93% | 786-0 renal 105% | COLO 205 colon 70.9% | DU-145 prostate 101% | K-562 leukemia 54.3% | MALME-3M melanoma 90.8% | MDA-MB-231 breast 74.3% | RXF 393 renal 67.4% | SF-268 CNS 82.5% | SF-295 CNS 111% | SF-539 CNS 89.2% | UACC-257 melanoma 75.8% | M14 melanoma 85.7%

Reference: PubChem BioAssay (NCI)
